Laboratory results as given in PubChem BioAssay (NCATS).
Inconclusive results are not listed. A call without a number means that no potency is given here. More than one record can exist for a structure, and the calls need not agree. The source made the active and inactive calls. Calls come from the whole dose curve; as a rule, active = well fitted curve in the direction sought with a large enough effect; inconclusive = small, poorly fitted or top-dose-only effect, or another doubt; inactive = no such curve, though single readings can be large; an effect the other way counts as inactive or inconclusive.

Experiments:
[1] = target: Glutathione peroxidase 1 (Homo sapiens) (UniProt P07203); assay: Primary qHTS Assay for Inhibitors of Recombinant Selenoprotein Glutathione Peroxidase 1 (GPX1) (AID 1845191); note: nearly all actives have a fitted effect of over 65% in size
Chain of Glutathione peroxidase 1 (Homo sapiens) (P07203 whole entry, looked up): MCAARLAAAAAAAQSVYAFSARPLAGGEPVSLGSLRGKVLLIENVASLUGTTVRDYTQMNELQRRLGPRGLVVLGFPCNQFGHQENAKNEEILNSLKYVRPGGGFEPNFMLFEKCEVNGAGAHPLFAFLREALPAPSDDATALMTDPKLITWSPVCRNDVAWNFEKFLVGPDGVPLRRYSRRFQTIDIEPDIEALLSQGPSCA
How it was run: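 GR-coupled assay: compounds preincubated 30 min at room temperature with GPX1, then reaction started with CHP; final 10 nM GPX1, 1 mM GSH, 0.5 mM CHP, 0.5 mM NADPH, 100 nM GR, 0.01% BSA, pH 7.5 Tris buffer. NADPH fluorescence (340/450 nm) read at 0 and 15 min.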

[2] = target: Luciferin 4-monooxygenase (Photinus pyralis) (UniProt P08659); assay: Primary firefly luciferase (FLuc) qHTS assay for identification of artifact compounds. (AID 1845220); note: nearly all actives have a fitted effect of over 60% in size; note: potency is the fitted concentration of half-maximal effect
How it was run: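 D-luciferin and ATP (10 uM each, final) in Tris acetate buffer pH 7.6 were incubated with compounds for 15 min at room temperature. The reaction was started with 10 nM Photinus pyralis luciferase and luminescence read after 5 min. Percent inhibition was fitted to a 4-parameter Hill equation.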

[3] = Primary fluorescence-based thiol-reactive (MSTI) qHTS assay for identification of artifact compounds. (AID 1845221); note: nearly all actives have a fitted effect of over 65% in size; note: potency is the fitted concentration of half-maximal effect;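 for activity change, negative = thiol reactive: series mostly up to about 54 µM; thiol-reactive compounds lower the probe fluorescence signal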
How it was run: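 Curve-fitted percent inhibition (4-parameter Hill) derived from fluorescence, Ex 525/Em 598 nm, scaled with Acetyl-MSTI and MSTI; 1 h incubation at room temperature.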

[4] = tested on: Nanoluciferase (engineered Oplophorus gracilirostris luciferase); assay: Primary Nanoluciferase (NLuc) qHTS assay for identification of artifact compounds. (AID 1845222); note: series mostly up to about 54 µM
How it was run: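 Diluted conditioned medium from NLuc-expressing S16 cells treated with compounds for 15 min at room temperature, then Nano-Glo substrate added; luminescence read after 5 min. Percent inhibition versus no-enzyme and DMSO controls fitted to 4-parameter Hill equation.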

[5] = Primary redox qHTS assay for identification of artifact compounds. (AID 1845223)
How it was run: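 Amplex Red (25 uM) and HRP (250 mU/mL) in HBSS, with compounds for 15 min, then 250 uM DTT for 30 min, room temperature, dark. Fluorescence 525/598 nm read; normalized to DMSO and 10 uM DA3003; Hill fit.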

[6] = target: Phospholipid hydroperoxide glutathione peroxidase GPX4 (Homo sapiens) (UniProt P36969); assay: Primary qHTS Assay for Inhibitors of Recombinant Selenoprotein Glutathione Peroxidase 4 (GPX4) (AID 1845192); note: nearly all actives have a fitted effect of over 65% in size; note: potency is the fitted concentration of half-maximal effect
Chain of Phospholipid hydroperoxide glutathione peroxidase GPX4 (Homo sapiens) (P36969 whole entry, looked up): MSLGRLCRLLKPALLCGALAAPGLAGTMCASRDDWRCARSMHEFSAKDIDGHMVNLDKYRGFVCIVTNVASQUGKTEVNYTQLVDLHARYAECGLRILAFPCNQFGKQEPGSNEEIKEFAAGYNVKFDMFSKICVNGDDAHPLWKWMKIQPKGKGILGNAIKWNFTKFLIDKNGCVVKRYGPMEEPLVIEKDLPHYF
How it was run: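 GR-coupled assay: recombinant GPX4 preincubated 30 min with compound at room temperature; final 200 nM GPX4, 1 mM GSH, 0.5 mM cumene hydroperoxide, 0.5 mM NADPH, 100 nM GR, 0.01% BSA, pH 7.5 Tris. NADPH fluorescence (340/450 nm) read at 0 and 15 min.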

C=C1C(=O)O[C@H]2C3=C(C)CCC[C@]3(C)C(=O)C[C@@H]12
Potency [1]: inactive
Potency [2]: inactive
Potency [3]: inactive
Potency [4]: inactive
Potency [5]: inactive

O=C(Nc1ncc([N+](=O)[O-])s1)c1ccccc1O
Potency [1]: inactive
Potency [2]: 849 nM (active)
Potency [3]: 2380 nM (active)
Potency [5]: inactive

COC1CC(O[C@H]2CC[C@]3(C)C4CC[C@@]5(C)C(=O)[C@]4(CC[C@@H]3C2)CC[C@@H]5C2=CC(=O)OC2)OC(C)C1OC1OC(COC2OC(CO)C(O)C(O)C2O)C(O)C(O)C1O (stereo partly specified)
Potency [1]: inactive
outcome [2]: inactive [at 11.6 µM]
activity change, negative = thiol reactive [3]: 91.7% [at 11.5 µM] (inactive)
activity, negative = inhibition [4]: 0% [at 11.6 µM] (inactive)
redox activity (% of DA3003) [5]: 13.6% [at 11.5 µM] (inactive)

CNc1ccc([N+](=O)[O-])c(Nc2ccc3[nH]ncc3c2)n1
Potency [1]: inactive
Potency [2]: inactive
Potency [3]: 4740 nM (active)
Potency [4]: inactive
Potency [5]: inactive

CC(C)S(=O)(=O)c1ccc2nccc(Nc3ccc4scnc4c3)c2c1
Potency [1]: inactive
Potency [2]: inactive
Potency [3]: inactive
Potency [5]: inactive

Clc1cccc(COc2cncc(N3CCNCC3)n2)c1
Potency [1]: inactive
Potency [2]: inactive
Potency [3]: inactive
Potency [4]: inactive
Potency [5]: inactive

C=C[C@]1(C)C[C@H](O)[C@H]2C(=C)C(=O)O[C@@H]2[C@H]1C(=C)CO
Potency [1]: inactive
Potency [2]: inactive
Potency [3]: inactive
Potency [4]: inactive
Potency [5]: inactive

COc1c(F)cccc1C(=O)N1C[C@@H](C)CC[C@H]1CNc1ccc(Br)cn1
Potency [1]: inactive
Potency [2]: inactive
Potency [3]: inactive
Potency [5]: inactive

CN(C)CC#CCCC(=O)C(O)(c1ccccc1)C1CCC1 (stereo unspecified)
Potency [1]: inactive
Potency [2]: inactive
Potency [3]: inactive
Potency [4]: inactive
Potency [5]: inactive

O=C(NCC(=O)N1CCCC1)Nc1ccc2cnccc2c1
Potency [1]: inactive
Potency [2]: inactive
Potency [3]: inactive
Potency [4]: inactive
Potency [5]: inactive

COc1ccc2cc(-c3cc(-c4cc(Cl)cc(Cl)c4)nn3C(C)c3ccc(C(=O)NCCC(=O)O)cc3)ccc2c1 (stereo unspecified)
Potency [1]: inactive
Potency [2]: inactive
Potency [3]: inactive
Potency [4]: inactive
Potency [5]: inactive

CN[C@@H]1[C@H](O[C@H]2[C@H](O[C@@H]3[C@@H](O)[C@H](O)[C@@H](N=C(N)N)[C@H](O)[C@H]3N=C(N)N)O[C@@H](C)[C@]2(O)CO)O[C@@H](CO)[C@H](O)[C@H]1O
Potency [1]: inactive
Potency [2]: inactive
Potency [3]: inactive
Potency [4]: inactive
Potency [5]: inactive

O=C(Nc1cccnn1)N1CCN(c2nccc(-c3ccc(F)c(F)c3)n2)CC1
Potency [1]: inactive
Potency [2]: inactive
Potency [3]: inactive
Potency [4]: inactive
Potency [5]: inactive

CC(C)NC(=O)COc1cccc(-c2nc(Nc3ccc4[nH]ncc4c3)c3ccccc3n2)c1
Potency [1]: inactive
Potency [2]: inactive
Potency [3]: inactive
Potency [4]: inactive

O=C([C@@H](Cc1cccc(C(F)(F)F)c1)NS(=O)(=O)c1cc(F)c2c(c1)CCNC2)N1CCCC1
Potency [1]: inactive
Potency [2]: inactive
Potency [3]: inactive
Potency [4]: inactive
Potency [5]: inactive

Cc1ccc(CNc2ncnc3ccc(-c4ccc(CO)o4)cc23)o1
Potency [1]: inactive
Potency [2]: inactive
Potency [3]: inactive
Potency [4]: inactive
Potency [5]: inactive

O=C(O)c1cc(N(Cc2ccc(C3CCCCC3)cc2)C(=O)c2ccc(Oc3ccccc3)cc2)ccc1O
Potency [1]: inactive
Potency [2]: inactive
Potency [3]: inactive
Potency [4]: inactive
Potency [5]: inactive

C=C1C(=O)O[C@@H]2C=C(COC(C)=O)CC/C=C(\CO)CC[C@@H]12
Potency [1]: inactive
Potency [2]: inactive
Potency [3]: inactive
Potency [4]: inactive
Potency [5]: inactive

COC1CC(O[C@H]2CC[C@]3(C)C4CC[C@]5(C)C(C6=CC(=O)OC6)=CCC56OC46CC[C@@H]3C2)OC(C)C1O[C@@H]1O[C@H](CO[C@@H]2O[C@H](CO)[C@@H](O)[C@H](O)[C@H]2O)[C@@H](O)[C@H](O)[C@H]1O (stereo partly specified)
Potency [1]: inactive
outcome [2]: inactive [at 11.6 µM]
activity change, negative = thiol reactive [3]: 101% [at 11.5 µM] (inactive)
activity, negative = inhibition [4]: 0% [at 11.6 µM] (inactive)
redox activity (% of DA3003) [5]: 3.85% [at 11.5 µM] (inactive)

CC/C(C)=C/C(=O)OC1C(OC2(C)CCC3C(C4C(C)CCC42)C3(C)C)OC(C)C(O)C1O (stereo unspecified)
Potency [1]: inactive
Potency [2]: inactive
Potency [4]: inactive
Potency [5]: inactive

COc1cc(F)c(F)c(Nc2ccc(I)cc2F)c1NS(=O)(=O)C1(CC(O)CO)CC1 (stereo unspecified)
Potency [6]: inactive
Potency [2]: inactive
Potency [3]: inactive
Potency [4]: inactive

COc1cc2c(cc1OC)CN(C(=O)/C=C/c1c(-c3ccccc3)n(C)c3ncccc13)CC2
Potency [6]: inactive
Potency [2]: inactive
Potency [3]: inactive
Potency [4]: inactive

Cn1sc(=O)n(Cc2ccccc2)c1=O
Potency [1]: inactive
Potency [3]: inactive
Potency [5]: inactive

Oc1cccc(-c2c3nc(c(-c4cccc(O)c4)c4ccc([nH]4)c(-c4cccc(O)c4)c4nc(c(-c5cccc(O)c5)c5ccc2[nH]5)CC4)C=C3)c1
Potency [6]: inactive

CCOC(=O)COc1ccc2c(=O)cc(-c3ccccc3)oc2c1
Potency [6]: inactive

Cc1c(Cl)cccc1S(=O)(=O)Nc1nc(NCCc2ccccc2)nc2c1CN(Cc1ccccc1)CC2
Potency [6]: inactive
Potency [2]: inactive
Potency [3]: inactive
Potency [4]: inactive

CS(=O)(=O)Nc1cc2occ(NC=O)c(=O)c2cc1Oc1ccccc1
Potency [6]: 18 µM (active) and inactive

C=C1/C(=C/C=C2\CCC[C@]3(C)[C@@H]([C@H](C)/C=C/[C@H](O)C4CC4)CC[C@@H]23)C[C@@H](O)C[C@@H]1O
Potency [6]: inactive
Potency [2]: inactive
Potency [3]: inactive
Potency [4]: inactive

CC[C@H](C)/C=C(C)/C=C/C1=CC2=CC(=O)[C@]3(C)OC(=O)[C@@H](C(C)=O)[C@@H]3C2=CO1
Potency [1]: inactive
Potency [2]: inactive
Potency [4]: inactive
Potency [5]: inactive
